Where “and” joins values, the source holds several entries; their conditions need not be identical. Equal entries are not always repeated. Inconclusive results are not listed. More than one record can exist for a structure, and the calls need not agree. Calls of active or inactive are those of the source. Unless noted, calls come from the whole dose curve; as a rule, active = well fitted curve in the direction sought with a large enough effect in the repeat runs; inconclusive = weak or mixed curves; inactive = no such curve, though single readings can be large; an effect the other way counts as inactive or inconclusive.
Key:
[1] = qHTS assay to test for compound auto fluorescence at 535 nm (green) in HEK293 cells (AID 720680)
[2] = qHTS assay to test for compound auto fluorescence at 460 nm (blue) in HEK293 cell free culture (AID 720681)
In short: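 Compounds were added to cell-free DMEM with 10% FBS and fluorescence read directly. The blue channel used 405 nm excitation and 460 nm emission, with triamterene as the reference fluorophore.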

[3] = qHTS assay to test for compound auto fluorescence at 535 nm (green) in HEK293 cell free culture (AID 720682)
In short: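 Green-channel intensity (Ex/Em 485/535 nm) was recorded from compound-treated wells containing only DMEM with 10% FBS. Fluorescein provided the equivalency standard.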

[4] = qHTS assay to test for compound auto fluorescence at 590 nm (red) in HEK293 cell free culture (AID 720683)
In short: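 Cell-free wells of DMEM with 10% FBS received compound, and intrinsic fluorescence was read at excitation/emission 540/590 nm. Values expressed as equivalence to Rose Bengal sodium.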

[5] = qHTS assay to test for compound auto fluorescence at 590 nm (red) in HepG2 cell free culture (AID 720684)
In short: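 Rose Bengal sodium served as the reference for red signal. Test compounds were dispensed into serum-containing MEM (10% FBS) without cells, and plates were read at 540/590 nm.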

[6] = qHTS assay to test for compound auto fluorescence at 460 nm (blue) in HepG2 cell free culture (AID 720685)
In short: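 Cell-free plates of MEM plus 10% FBS received 23 nL compound or DMSO vehicle; blue-channel (405/460 nm) intensity scored against triamterene as reference fluorophore.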

[7] = qHTS assay to test for compound auto fluorescence at 535 nm (green) in HepG2 cell free culture (AID 720686)
[8] = qHTS assay to test for compound auto fluorescence at 460 nm (blue) in HepG2 cells (AID 720687)
In short: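 HepG2 cells in MEM with 10% FBS, attached overnight at 37 C, were exposed to compound or DMSO for 1 hr at 37 C, 5% CO2. Blue fluorescence was read at 405/460 nm, with triamterene as reference fluorophore.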

[9] = qHTS assay for identifying genotoxic compounds that show differential cytotoxicity against isogenic chicken DT40 cell lines with known DNA damage response pathways - wild type cell line (AID 743012); note: nearly all actives have a fitted effect of over 60% in size; note: potency is the fitted concentration of half-maximal effect
In short: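 CellTiter-Glo luminescence readout of viability in wild type DT40 cells after 40 h compound exposure at 37 C/5% CO2; 300 cells/well; reagent incubated 30 min at room temperature before reading.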

[10] = qHTS assay for identifying genotoxic compounds that show differential cytotoxicity against isogenic chicken DT40 cell lines with known DNA damage response pathways - Rev3 mutant cell line (AID 743014); note: nearly all actives have a fitted effect of over 55% in size; note: potency is the fitted concentration of half-maximal effect
[11] = qHTS assay for identifying genotoxic compounds that show differential cytotoxicity against isogenic chicken DT40 cell lines with known DNA damage response pathways - Rad54/Ku70 mutant cell line (AID 743015); note: nearly all actives have a fitted effect of over 60% in size; note: potency is the fitted concentration of half-maximal effect
[12] = qHTS assay to identify small molecule antagonists of the androgen receptor (AR) signaling pathway - cell viability counter screen (AID 743033; note: nearly all actives have a fitted effect of over 45% in size; note: potency is the fitted concentration of half-maximal effect)
[13] = target: Androgen receptor (Homo sapiens) (UniProt P10275); assay: qHTS assay to identify small molecule antagonists of the androgen receptor (AR) signaling pathway (AID 743035; active = well fitted inhibition curve with a large enough effect in the signal ratio in the repeat runs, not every such curve was filed as active; the % refers to the signal ratio; note: potency is the fitted concentration of half-maximal effect)
In short: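 AR-bla HEK293 reporter cells; 4 h settle at 37C/5% CO2; compound + R1881 agonist, 16 h at 37C; LiveBLAzer B/G FRET substrate 2 h RT; fluorescence intensity read. qHTS format.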

[14] = qHTS assay to identify small molecule antagonists of the androgen receptor (AR) signaling pathway using the MDA cell line - cell viability counter screen (AID 743041; note: nearly all actives have a fitted effect of over 45% in size; note: potency is the fitted concentration of half-maximal effect)
In short: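 Cytotoxicity counter screen: MDA-kb2 AR-luc cells, compound + R1881, 16 h, 37C, 0% CO2; CellTiter-Fluor added at 15.5 h, fluorescence read after 30 min.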

[15] = target: Androgen receptor (Homo sapiens) (UniProt P10275); assay: qHTS assay to identify small molecule antagonists of the androgen receptor (AR) signaling pathway using the MDA cell line (AID 743042; note: nearly all actives have a fitted effect of over 55% in size; note: potency is the fitted concentration of half-maximal effect)
In short: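 MDA-kb2 breast carcinoma cells carrying MMTV-luciferase (AR/GR responsive) were co-treated with compounds and the agonist R1881 for 16 h at 37C. Inhibition read as ONE-Glo luminescence; CellTiter-Fluor fluorescence measured in parallel for cytotoxicity.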

[16] = qHTS assay to identify small molecule antagonists of the glucocorticoid receptor (GR) signaling pathway - cell viability counter screen (AID 720693); note: nearly all actives have a fitted effect of over 55% in size
[17] = qHTS assay to identify small molecule antagonists of the thyroid receptor (TR) signaling pathway - cell viability counter screen (AID 743064); note: nearly all actives have a fitted effect of over 50% in size; note: potency is the fitted concentration of half-maximal effect
In short: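 In rat pituitary GH3.TRE-Luc reporter cells co-exposed to compound and 1 nM T3 for 23.5 h, cytotoxicity was assessed with CellTiter-Fluor in the same wells, read by fluorescence.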

[18] = target: Androgen receptor (Homo sapiens) (UniProt P10275); assay: qHTS assay to identify small molecule agonists of the androgen receptor (AR) signaling pathway using the MDA cell line (AID 743040; note: nearly all actives have a fitted effect of over 20% in size)
In short: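 Luciferase read-out, ONE-Glo, 30 min RT. Cells: MDA-kb2 AR-luc, MMTV promoter with AR and GR response elements. Compound exposure 16 h, 37C, 0% CO2, after 5 h pre-incubation. qHTS agonist mode.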

Measured: Potency

Sequence of Androgen receptor (Homo sapiens) (P10275 whole entry, looked up): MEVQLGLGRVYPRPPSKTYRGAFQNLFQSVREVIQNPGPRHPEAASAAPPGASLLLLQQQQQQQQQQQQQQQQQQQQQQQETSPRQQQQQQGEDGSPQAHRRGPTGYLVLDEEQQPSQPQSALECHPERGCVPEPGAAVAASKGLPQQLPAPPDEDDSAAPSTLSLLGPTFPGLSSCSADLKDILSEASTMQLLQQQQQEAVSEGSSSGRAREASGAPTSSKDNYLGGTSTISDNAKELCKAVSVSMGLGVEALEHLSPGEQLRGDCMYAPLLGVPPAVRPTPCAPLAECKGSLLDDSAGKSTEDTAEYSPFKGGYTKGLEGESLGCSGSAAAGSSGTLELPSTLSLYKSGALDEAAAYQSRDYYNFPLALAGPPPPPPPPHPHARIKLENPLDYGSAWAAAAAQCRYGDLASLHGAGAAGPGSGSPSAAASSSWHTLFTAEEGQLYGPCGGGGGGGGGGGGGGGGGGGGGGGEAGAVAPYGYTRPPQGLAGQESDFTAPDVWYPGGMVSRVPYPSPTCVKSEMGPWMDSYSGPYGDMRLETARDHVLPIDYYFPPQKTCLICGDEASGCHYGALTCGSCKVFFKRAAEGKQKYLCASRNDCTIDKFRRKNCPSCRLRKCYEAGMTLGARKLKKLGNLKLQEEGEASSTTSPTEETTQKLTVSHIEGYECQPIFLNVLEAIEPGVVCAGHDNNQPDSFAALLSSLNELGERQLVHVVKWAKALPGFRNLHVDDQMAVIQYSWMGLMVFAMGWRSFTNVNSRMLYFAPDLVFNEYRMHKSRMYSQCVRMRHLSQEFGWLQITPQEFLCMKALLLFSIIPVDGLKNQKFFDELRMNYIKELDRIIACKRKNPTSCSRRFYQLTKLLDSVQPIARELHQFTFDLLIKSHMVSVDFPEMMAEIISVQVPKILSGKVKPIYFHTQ

NC(=O)c1nc(-c2cccc(-c3cc(F)ccc3OCC(F)(F)C(F)(F)F)c2)n[nH]1
active: [9] 17.2 µM | [10] 24.3 µM | [11] 13.7 µM | [12] 21.9 µM | [13] 13.8 µM | [14] 61.1 µM | [15] 61.1 µM
not listed: [16] | [17] | [18]
inactive: all other assays above

CO[C@H]1C=CO[C@@]2(C)Oc3c(C)c(O)c4c(O)c(cc(O)c4c3C2=O)NC(=O)/C(C)=C\C=C/[C@H](C)[C@H](O)[C@@H](C)[C@@H](O)[C@@H](C)[C@H](OC(C)=O)[C@@H]1C
inactive and 12.3 µM (active): [11]
active: [17] 48.9 µM
inactive and 49.3 µM (active): [12]
inactive and 6.91 µM (active): [10]
not listed: [9] | [13] | [14] | [15] | [18]
inactive: all other assays above

CCCCOC(=O)C(C)CC (centres undefined)
active: [10] 13.7 µM | [11] 13.7 µM | [12] 43.6 µM
not listed: [9] | [13] | [15] | [18]
inactive: all other assays above

CC=O
active: [9] 0.0717 µM | [10] 0.057 µM | [11] 0.0717 µM | [12] 22.9 µM | [14] 63.9 µM | [17] 2.86 µM
not listed: [13] | [15] | [16] | [18]
inactive: all other assays above

Clc1ccc(C(Cn2ccnc2)OCc2ccsc2Cl)c(Cl)c1 (centres undefined)
active: [9] 7.5 µM | [10] 11.9 µM | [11] 13.3 µM | [12] 26.8 µM | [17] 13.3 µM
not listed: [13] | [15] | [16] | [18]
inactive: all other assays above

[O]=[Zr]
not listed: [13] | [15] | [16] | [18]
inactive: all other assays above

Cc1ccc2ccc3cccc4ccc1c2c34
not listed: [12] | [13] | [14] | [15] | [16] | [18]
inactive: all other assays above

C=C1C(C)(C)[C@@]2(Cl)C(Cl)[C@]1(Cl)C(Cl)(Cl)C2(Cl)Cl (some centres undefined)
active: [9] 47.7 µM | [10] 6.73 µM | [11] 23.9 µM | [17] 26.8 µM
not listed: [12] | [13] | [16]
inactive: all other assays above

C=CCCCCCCC=C
not listed: [10] | [12] | [13] | [15] | [16] | [18]
inactive: all other assays above

CC(C)(c1cc(Br)c(OCCO)c(Br)c1)c1cc(Br)c(OCCO)c(Br)c1
active: [9] 7.52 µM | [10] 13.4 µM | [11] 16.8 µM | [13] 17 µM | [15] 42.3 µM | [17] 47.5 µM
not listed: [12] | [14] | [16] | [18]
inactive: all other assays above

C=CC(C)(CCC=C(C)C)OC(=O)/C=C/c1ccccc1 (centres undefined)
not listed: [9] | [10] | [11] | [12]
inactive: all other assays above

ClC/C=C\CCl
not listed: [13] | [15] | [16] | [18]
inactive: all other assays above

CC(COC(=O)c1ccccc1)OC(=O)c1ccccc1 (centres undefined)
active: [11] 61.1 µM
not listed: [9] | [13] | [14] | [15] | [18]
inactive: all other assays above

CCCCCCCCCCCC(=O)N(CC)CC
active: [10] 30.6 µM
not listed: [9] | [11] | [13] | [15] | [17] | [18]
inactive: all other assays above

COc1ccc2sc(C(=O)Nc3nnn[nH]3)c(OC(C)C)c2c1
active: [10] 27.2 µM | [11] 17.2 µM | [12] 24.5 µM | [17] 7.66 µM
inactive: [1] | [2] | [3] | [4] | [5] | [6] | [7] | [8]

CCCCC(CC)COC(=O)c1ccc(O)cc1 (centres undefined)
active: [10] 43.1 µM and 48.6 µM | [11] 48.6 µM
not listed: [9] | [13] | [15] | [16] | [17] | [18]
inactive: all other assays above

Reference: PubChem BioAssay (Tox21)
